Measured values as given in PubChem BioAssay AID602248 (The Scripps Research Institute Molecular Screening Center, 2012).
Screen size: about 360,000 compounds; about 1,700 (0.47%) were called active. The sample holds actives, similar compounds and a random draw of the others, so the mix is not that of the screen. Rule as the data show it: active = activation above about 15%; inactive = the rest.

Experiment: counter-screen for M1 agonists: effect in parental CHO-K1 cells (AID 602248);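 also: untransfected CHO-K1 host cells lacking M1 receptor as counterscreen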
Conditions: Fluo-8 calcium fluorescence, at 3 µM, active compounds read high, scaled to maximal ATP response, vehicle zero

Row | Compound | activation
1 | Cc1cc2nc3c(=O)n(Cc4ccccc4)c(=O)[nH]c3nc2cc1N | 47.3% (active)
2 | COc1cc(OC)c(-n2cc(-c3ccc(Cl)cc3)[nH]c2=O)cc1Cl | 25.2% (active)
3 | O=C(/C=C/c1c(Cl)cccc1Cl)NCc1ccccc1 | 0.05% (inactive)
4 | CCOC(=O)c1c(C)oc(C)c(C(=O)OCC)c1=O | 0.16% (inactive)
5 | O=C1CCC(=O)N(O)CCCCCNC(=O)CCC(=O)N(O)CCCCCNC(=O)CCC(=O)N(O)CCCCCN1 | -0.15% (inactive)
6 | COc1ccc(OCC(O)CNC(=O)Nc2ccc(Cl)cc2)cc1 (stereo not given) | 1.9% (inactive)
7 | COc1cccc(CNn2cn[nH]c2=S)c1OCc1ccccc1 | 1.05% (inactive)
8 | COc1cccc(CNc2nc(NCc3cccs3)nc3ccsc23)c1 | 24.7% (active)
9 | COCCNc1ncnc2c1nc1n2CCCC1 | 0.47% (inactive)
10 | CC(=O)c1c(C)[nH]c(C(=O)COC(=O)c2cccc(S(=O)(=O)N(C)c3ccccc3)c2)c1C | 17.5% (active)
11 | N#C/C(=C\c1ccc(N2CCOCC2)o1)C(=O)N1CCOCC1 | 4.52% (inactive)
12 | CC(=O)Nc1ccc(NC(=S)NC(=O)c2ccc([N+](=O)[O-])c(C)c2)cc1 | 1.35% (inactive)
13 | CC1CCCCC12NC(=O)N(CC(=O)OCC(=O)NCc1ccc(F)cc1)C2=O (stereo not given) | 0.23% (inactive)
14 | O=C(CCc1ccccc1)Nc1nn[nH]n1 | 1.57% (inactive)
15 | C[C@@H](O)c1nc2ccccc2n1N | 6.47% (inactive)
16 | CNC[C@H]1OCc2cnnn2CCCC(=O)N([C@H](C)CO)C[C@@H]1C | 0.47% (inactive)
17 | Cc1cccc(C2c3[nH]c4ccccc4c3CCN2C(=O)c2cc(-c3cccn3C)n[nH]2)n1 (stereo not given) | 0.16% (inactive)
18 | Cc1oc2nc(SCC(=O)Nc3ccc(S(N)(=O)=O)cc3)nc(NC(=O)c3ccccc3)c2c1C | 0.44% (inactive)
19 | COc1ccc(C2(C)NC(=O)N(CC(=O)c3ccc4c(c3)OCO4)C2=O)cc1 (stereo not given) | 9.33% (inactive)
20 | OCCN1CCN(c2ncnc3c2ncn3[C@H]2CN(Cc3ccco3)C[C@@H](CO)O2)CC1 | 0.92% (inactive)
21 | CC(C)(O)C#Cc1ccc(CNC[C@H]2O[C@@H](n3cnc4c(=O)[nH]c(N)nc43)[C@H](O)[C@@H]2O)s1 | 0.21% (inactive)
22 | COc1cc(OC)c(C(=S)N2CCCC2)cc1OC | -0.12% (inactive)
23 | Cc1ccc(S(=O)(=O)N(Cc2cc3ccccc3[nH]c2=O)CC2CCCO2)cc1 (stereo not given) | 5.14% (inactive)
24 | COc1ccc2c(CN3CCN(S(=O)(=O)c4cccs4)CC3)cc(=O)oc2c1 | 16.1% (active)

Row | Compound | activation
25 | N=c1n(Cc2ccc(Cl)cc2)c2ccccc2n1CC(O)c1ccco1 (stereo not given) | 1.71% (inactive)
26 | O=C(/C=C(O)/C=C/c1ccc(O)cc1)/C=C/c1ccc(O)cc1 | 46.7% (active)
27 | CSc1ncccc1C(=O)Nc1nc2ccc(F)cc2s1 | 3.35% (inactive)
28 | CC(=O)Nc1c(-c2ccc(C)cc2)nc2ccc(Cl)cn12 | -0.07% (inactive)
29 | Cc1cccc(CN2CCC(CNC(=O)Nc3ccc(F)c(Cl)c3)CC2)c1 | 29.2% (active)
30 | COC(=O)[C@@H]1C[C@@]2(O)[C@H](O)[C@H](O)[C@H](O)C[C@H]2N1Cc1ccc(C)s1 | 0.11% (inactive)
31 | O=C(NCc1ccccc1)C1CCCN(c2nc3ccsc3c(=O)s2)C1 (stereo not given) | 18.9% (active)
32 | COc1ccc(CC(=O)NC(C)c2ccc(Cl)c(Cl)c2)cc1S(=O)(=O)N1CCOCC1 (stereo not given) | 2.98% (inactive)
33 | COc1ccc(N(CCC#N)S(=O)(=O)c2ccc(Cl)cc2)cc1 | 1.81% (inactive)
34 | COc1ccc(C(=O)OCC(=O)c2ccc(C)c(S(=O)(=O)N3CCOCC3)c2)cc1OC | 15.7% (active)
35 | Cc1cc(F)ccc1S(=O)(=O)Nc1ncnc2scc(-c3ccc(F)cc3)c12 | 0.74% (inactive)
36 | O=C(NCc1cccs1)C(=O)NCC1OCCCN1S(=O)(=O)c1ccc(F)cc1 (stereo not given) | -0.04% (inactive)
37 | CC(C)S(=O)(=O)c1csc(NC(=O)Nc2ccc(Cl)cc2)c1Cl | 16% (active)
38 | Cc1cc2oc(=O)cc(CN3CCN(S(=O)(=O)c4cccs4)CC3)c2cc1C(C)C | 1.53% (inactive)
39 | Cc1ccc2c(CN3CCN(S(=O)(=O)c4ccccc4C(F)(F)F)CC3)cc(=O)oc2c1 | 6.94% (inactive)
40 | CC(=O)c1ccc(NC(=O)C(C)NCc2ccc(Cl)cc2)cc1 (stereo not given) | 0.45% (inactive)
41 | COCc1cc(C)nc2sc3c(=O)n(-c4cccc5ccccc45)nnc3c12 | 0.44% (inactive)
42 | CCn1c(SCC(=O)Nc2ccccc2F)nc2c(c1=O)SC(C)C2 (stereo not given) | 3.19% (inactive)
43 | CN(C(=O)COC(=O)c1ccc(Br)o1)c1c(N)n(Cc2ccccc2)c(=O)[nH]c1=O | 2.4% (inactive)
44 | CC1CCC2(CC1)NC(=O)N(CC(=O)c1ccc3c(c1)OCO3)C2=O (stereo not given) | 1.72% (inactive)
45 | CCCCCCCCCCCCN1C(=O)CSC1c1cccnc1 (stereo not given) | 1.63% (inactive)
46 | COc1ccc(-c2n[nH]c(C)c2-c2ccccc2OC)c(O)c1 | 15.4% (active)
47 | COc1cccc(CNC(=O)CN(C)S(=O)(=O)c2ccc3c(c2)c(=O)n(C)c(=O)n3C)c1 | 1.02% (inactive)
48 | O=C1CCC[C@@H]2CC(N3CCCCC3)C[C@@H]3CCN1[C@H]23 (stereo not given in full) | 0.27% (inactive)

Row | Compound | activation
49 | COc1ccc(NC(=O)CSc2ccc(-c3ccco3)nn2)c(OC)c1 | 0.21% (inactive)
50 | C1CC1Cc1noc(CN2CCN(CC3CC3)CC2)n1 | 1.05% (inactive)
51 | COC(=O)c1ccc(CSc2ccc3nnc(-c4ccccc4)n3n2)o1 | 2.77% (inactive)
52 | COc1ccc(C(=O)CSc2nnnn2C)c(OC)c1 | -0.15% (inactive)
53 | COCCN(C(=O)CCC(=O)Nc1nccs1)C(C(=O)NCCC(C)C)c1ccc(F)cc1 (stereo not given) | 0.22% (inactive)
54 | CC(=O)N1CCCc2cc(S(=O)(=O)N3CCCC(C(=O)N4CCN(c5cccc(Cl)c5)CC4)C3)ccc21 (stereo not given) | 19.9% (active)
55 | CCC(C)c1ccccc1N1CC(C(=O)N2CCN(S(=O)(=O)c3ccc(F)cc3)CC2)CC1=O (stereo not given) | 1.26% (inactive)
56 | CCOC(=O)[C@]12CCC=C1N(Cc1cccc3ccccc13)C(=O)[C@H](CC(=O)NCc1cccc(C(F)(F)F)c1)C2 | 0.16% (inactive)
57 | CN1CCN(C(=O)c2cnn(-c3ccccc3)c2NC(=O)c2ccc([N+](=O)[O-])cc2)CC1 | 0.79% (inactive)
58 | COc1cccc(C2c3[nH]c4ccccc4c3CCN2Cc2cccc(C)n2)c1 (stereo not given) | 1.31% (inactive)
59 | CCN1CCC(=NNC(=O)c2ccc(C)c([N+](=O)[O-])c2)CC1 | 0.82% (inactive)
60 | CCOc1ccc(CC(=O)NC2CCN(Cc3ccccc3)CC2)cc1 | 0.21% (inactive)
61 | Cc1ccc(-c2cccc([C@H]3[C@@H]4C=CC[C@@H](C)[C@@H]4C(=O)N3Cc3ccccc3)c2)cc1 | 0.28% (inactive)
62 | O=C(Nc1cccc(Cl)c1)Nc1ccccc1NS(=O)(=O)c1cccs1 | 15.3% (active)
63 | O=C(/C=C/c1c(F)cccc1Cl)Nc1nn[nH]n1 | 22% (active)
64 | COc1cc(OC)c(S(=O)(=O)Nc2ccccc2C(=O)O)cc1S(=O)(=O)Nc1ccccc1C(=O)O | 15.1% (active)
65 | COc1ccc(C)cc1NC(=O)C(OC(=O)c1cccc(S(=O)(=O)N(C)c2ccccc2)c1)c1ccccc1 (stereo not given) | -0.35% (inactive)
66 | CC(C)(C)NC(=O)CN1CCC(NC(=O)C23CC4CC(CC(C4)C2)C3)CC1 | 0.73% (inactive)
67 | COc1cccc2c1C(=O)c1c(O)c3c(c(O)c1C2=O)CC(O)(C(C)=NNC(=O)c1ccc(Cl)c(Cl)c1)CC3OC1CC(N)C(O)C(C)O1 (stereo not given) | 7.82% (inactive)
68 | Cc1ccc2oc(=O)ccc2c1 | 0.97% (inactive)
69 | CN(c1ccccc1)S(=O)(=O)c1ccc(NC(=O)COc2ccccc2)cc1 | 7.3% (inactive)
70 | Cc1ccc(S(=O)(=O)N(C)CC(=O)NCC(c2ccc(F)cc2)N2CCOCC2)cc1 (stereo not given) | 0.75% (inactive)
71 | CCOC(=O)C(C)Sc1nnc(CSc2nc3nc(C)cc(C)n3n2)o1 (stereo not given) | 1.72% (inactive)
72 | Cn1nnnc1SCC(=O)NNC(=O)c1ccc(Br)cc1 | -0.47% (inactive)

Row | Compound | activation
73 | CN1C(C)(C)CC(NC(=O)CCC(=O)NC2CC(C)(C)N(C)C(C)(C)C2)CC1(C)C | 0.35% (inactive)
74 | Cc1nc(NC(CC(C)C)C(=O)O)c2nc(C)oc2n1 (stereo not given) | -0.16% (inactive)
75 | CC(C)CC(=O)NC(=S)Nc1ccc(F)cc1F | 1.3% (inactive)
76 | CN(NC(=O)C1CC(=O)N(c2ccccc2)C1)C1=NS(=O)(=O)c2ccccc21 (stereo not given) | -0.27% (inactive)
77 | COc1cc(C(=O)OCc2cc(=O)n3ccsc3n2)ccc1OC(C)C | 1.63% (inactive)
78 | CC(C)C(=O)NCC(c1cccs1)S(=O)(=O)c1ccc(F)cc1 (stereo not given) | 2.59% (inactive)
79 | Cc1nc2cc(C(F)(F)F)ccc2n1CCNc1nc(-c2cc(Cl)c(N)c(Cl)c2)cs1 | -0.4% (inactive)
80 | CN(C)c1ccc(CSc2ccccc2)cc1 | -0.35% (inactive)
81 | O=C(O)c1cc(Cl)c(Cl)cc1C(=O)Nc1cccc2ncccc12 | 20.9% (active)
82 | CC1CCC(NC(=O)CN(C)S(=O)(=O)c2ccc3c(c2)c(=O)n(C)c(=O)n3C)CC1 (stereo not given) | 15.6% (active)
83 | COc1ccc(NC(=O)Nc2ccc3nsnc3c2)cc1 | 19.9% (active)
84 | Cn1c(N)cc(=O)n(C)c1=S | -0.09% (inactive)
85 | CCN1C(=O)C(=O)N(CC(=O)Nc2cc(C)ccc2C)C1=O | 0.48% (inactive)
86 | OCC[C@H]1C[C@H](O)[C@@H](O)[C@]2(Cc3ccccc3CO2)O1 | 0.07% (inactive)
87 | Cc1ccccc1N/C(SCc1ccc(Cl)cc1)=C(/C#N)C(N)=O | 0.43% (inactive)
88 | CCOC(=O)N1CCN(C(=O)c2ccc3c(c2)N(Cc2ccc(C)cc2)CCS3)CC1 | 1.01% (inactive)
89 | CC1C(=O)C(C)C(c2ccc(O)cc2)NC1c1ccc(O)cc1 (stereo not given) | 4.02% (inactive)
90 | Cc1ccc(S(=O)(=O)Nc2nc(CN3CCOCC3)nc3sc(C)c(C)c23)cc1 | 0.12% (inactive)
91 | CCC(CC)C(=O)Nc1c2c(nn1-c1ccc(C)cc1)CS(=O)(=O)C2 | -0.47% (inactive)
92 | N#C/C(=C/c1ccc(N2CCCCC2)o1)C(=O)NCCc1c[nH]c2ccccc12 | 24.1% (active)
93 | CC(=O)NC(=S)Nc1ccc(NC(=S)NC(=O)c2ccc([N+](=O)[O-])cc2)cc1 | 24.5% (active)
94 | Fc1ccccc1COc1ccccc1CNCc1ccncc1 | 4.4% (inactive)
95 | CC(C)NC(=O)c1ccc(Sc2ccccc2)c([N+](=O)[O-])c1 | -0.3% (inactive)
